Calls of active or inactive are those of the source. Calls come from the whole dose curve.
% is set by controls: 0 for no effect and ±100 for the full control effect; potency is the fitted concentration of half-maximal effect.

Chain of Androgen receptor (Homo sapiens) (P10275 whole entry, looked up): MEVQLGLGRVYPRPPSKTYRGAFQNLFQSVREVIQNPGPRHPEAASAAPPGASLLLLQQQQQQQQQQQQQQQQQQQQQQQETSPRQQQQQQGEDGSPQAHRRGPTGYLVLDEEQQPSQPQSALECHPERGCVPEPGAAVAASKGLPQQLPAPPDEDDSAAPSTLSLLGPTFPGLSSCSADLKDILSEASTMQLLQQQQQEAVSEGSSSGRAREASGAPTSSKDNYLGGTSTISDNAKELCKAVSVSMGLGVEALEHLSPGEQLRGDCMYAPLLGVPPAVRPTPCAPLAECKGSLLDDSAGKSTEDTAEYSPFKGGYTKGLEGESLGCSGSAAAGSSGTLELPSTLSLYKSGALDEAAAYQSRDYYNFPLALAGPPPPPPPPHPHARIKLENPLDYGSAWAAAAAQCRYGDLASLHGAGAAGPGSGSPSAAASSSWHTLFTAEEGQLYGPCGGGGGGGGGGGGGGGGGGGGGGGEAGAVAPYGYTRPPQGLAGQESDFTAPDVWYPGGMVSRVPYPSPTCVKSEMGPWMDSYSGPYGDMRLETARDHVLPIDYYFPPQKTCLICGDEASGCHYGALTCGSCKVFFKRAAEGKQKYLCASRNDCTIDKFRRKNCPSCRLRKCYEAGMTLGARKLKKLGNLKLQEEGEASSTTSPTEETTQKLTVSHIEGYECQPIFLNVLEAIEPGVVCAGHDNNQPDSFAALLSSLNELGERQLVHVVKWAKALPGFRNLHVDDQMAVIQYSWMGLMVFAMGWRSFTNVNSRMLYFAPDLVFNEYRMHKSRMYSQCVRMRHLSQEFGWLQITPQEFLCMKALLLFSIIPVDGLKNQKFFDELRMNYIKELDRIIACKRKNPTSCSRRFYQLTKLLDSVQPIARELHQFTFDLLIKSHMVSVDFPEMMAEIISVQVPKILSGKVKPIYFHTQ

This assay has as its target Androgen receptor (Homo sapiens) (UniProt P10275). The assay can be described thus: qHTS assay to identify small molecule agonists of the androgen receptor (AR) signaling pathway in the presence of an antagonist (AID 1259381). Note: nearly all actives have a fitted effect of over 15% in size. The following applies: MDA-kb2 MMTV-luciferase, AR agonist + nilutamide, 16 h; series mostly up to 92.4 µM; activation: at the top concentration. The source says:
National Center for Advancing Translational Sciences [NCATS] NIH Chemical Genomics Center [NCGC] U.S. Environmental Protection Agency [EPA] National Institutes of Environmental Health Sciences [NIEHS] National Toxicology Program [NTP] Assay overview: Androgen receptor (AR) is an important member of nuclear receptor family. Its signaling plays a critical role in AR-dependent prostate cancer and other androgen related diseases. Considerable attention has been given in the past decades to develop methods to study and screen for the environmental chemicals that have the potential to interfere with metabolic homeostasis, reproduction, developmental and behavioral functions. Therefore AR binding assay for screening against androgen agonists and antagonists can be used to identify potential endocrine disruptors. MDA-kb2 cells (from ATCC, deposited by Wilson et al.) are human breast carcinoma cells that were stably transfected with a luciferase reporter gene under control of the MMTV promoter that contains response elements for both androgen receptor (AR) and glucocorticoid receptor (GR). This particular screening for measuring luciferase reporter gene activity using MDA-kb2 cells against Tox21 10K library compounds is a confirmation study on agonist mode screening in the presence of AR-antagonist compound (Nilutamide) at 3.0uM final concentration.
Assay Protocol Summary: MDA-kb2 cells (cells cultured without CO2) were dispensed at 3,000 cells/well in 4uL of culture medium into white wall/solid-bottom 1536-well plates (Corning Life Sciences, Corning, NY) using a Multidrop Combi (Thermo Fisher Scientific Inc., Waltham, MA) dispenser. The assay plates were incubated at 37C and 0% CO2 for 5hr. One uL of 3.0uM (final concentration) Nilutamide or assay buffer was added using two separate tips of Flying Reagent Dispenser (FRD, Aurora Discovery, San Diego, CA). Then 23nL of compounds dissolved in DMSO at 15 concentrations and positive controls were transferred to the assay plates using a Pintool station (Wako, San Diego, CA). The assay plates were incubated at 37C and 0% CO2 for 16hr. For luciferase read, 4uL/well ONE-Glo reagent (Promega Corporation, Madison, WI) was added to each well of the assay plates using FRD. After 30min incubation at room temperature, the luminescence signal was measured using a ViewLux plate reader (PerkinElmer, Shelton, CT).
For `Clc1ccc2c(Cl)ccnc2c1`, the “activation” value is 0.495% (inactive).
Still for that read-out and setting: next, `CC1(C)[C@H](C(=O)OCc2cccc(Oc3ccccc3)c2)[C@@H]1C=C(Cl)Cl`: -0.465% (inactive).
In the case of `Cc1cc(C)c(O)c(C(C)(C)C)c1`, the “activation” value was -0.0535% (inactive).
For the compound `C=CC(C)(C)O`, the “activation” value is -0.0295% (inactive).
The same measure, in the same setting: next, `COc1cc(/C=C/C(=O)CC(=O)/C=C/c2ccc(O)c(OC)c2)ccc1O`: -9.46% (inactive); `COc1cc2ncnc(Nc3cccc(Cl)c3)c2cc1OC`: -2.82% [at 19 µM] (inactive).
Still for that read-out and setting: to `O=[N+]([O-])c1ccc(CO)cc1` belongs 12.5% (inactive); to `CCCC(=O)c1cc(O)c(O)cc1O`, 0.0877% (inactive).
Consider `CCN(CC)c1ccc(C=O)c(O)c1`, for which the Potency was 43.3 µM (active).
In the case of `CCOC(=O)[C@H](O)[C@@H](O)C(=O)OCC`, the “activation” value is 12.9% (inactive).
In the case of `N#Cc1ccc(C/C(=N/NC(=O)Nc2ccc(OC(F)(F)F)cc2)c2cccc(C(F)(F)F)c2)cc1`, the “activation” value was -1.36% (inactive).
Take `O[Si](c1ccccc1)(c1ccccc1)c1ccccc1`: the “activation” value was -6.94% (inactive).
For the compound `Clc1cccc(Cl)n1`, the “activation” value was 0.0997% (inactive).
On the same count and under the same terms, next, `O=C(Cl)c1ccc(Cl)cc1Cl`: 0.986% (inactive); `CC/C(=C(/c1ccc(O)cc1)c1ccc(OCCN(C)C)cc1)c1ccccc1`: -11.3% [at 42.5 µM] (inactive).
Consider `Cc1ccc(N=Nc2c(O)ccc3ccccc23)c(C)c1`, for which the Potency is 0.335 µM (active).
Regarding `CC(C)(C)c1cc(CCC(=O)OCCSCCOC(=O)CCc2cc(C(C)(C)C)c(O)c(C(C)(C)C)c2)cc(C(C)(C)C)c1O`, the “activation” value was -0.373% [at 42.5 µM] (inactive).
Still for that read-out and setting: next, `CC(=O)[C@]1(O)Cc2c(O)c3c(c(O)c2[C@@H](O[C@H]2C[C@H](N)[C@H](O)[C@H](C)O2)C1)C(=O)c1ccccc1C3=O`: -7.43% [at 42.5 µM] (inactive); `Nc1cc([N+](=O)[O-])ccc1Cl`: 0.233% (inactive); `CCC(O)CO` (stereo not given): -0.256% (inactive).
Turning to `CSc1nnc(C(C)(C)C)c(=O)[nH]1`, the “activation” value was -0.574% (inactive).
Take `Brc1cc(Br)cc(Br)c1`: the “activation” value is 0.158% (inactive).
Regarding `COCCC(=O)OC`, the “activation” value was -0.585% (inactive).
Take `Nc1ccc2c(S(=O)(=O)O)cccc2c1S(=O)(=O)O`: the “activation” value was -1.09% [at 42.5 µM] (inactive).
Consider `CC(C)(C)C1=CC(=O)C(C(C)(C)C)=CC1=O`, for which the “activation” value was -3.63% [at 42.5 µM] (inactive).
Take `O=S(=O)(c1ccc(OCc2ccccc2)cc1)c1ccccc1O`: the “activation” value was -11.3% (inactive).
As for `C/C(=N\[Si](C)(C)C)O[Si](C)(C)C`, the “activation” value is 0.32% (inactive).
As for `C=C1CC[C@H]2O[C@]2(C)CC[C@@H]2[C@@H]1CC2(C)C`, the “activation” value is -0.438% (inactive).
As to `CCCCCc1ccc(O)cc1`, the “activation” value is 7.44% (inactive).
As for `O=C(c1ccccc1)c1ccc(Cl)cc1`, the “activation” value was -1.2% (inactive).
The same measure, in the same setting: to `O=C(CCCCCCCCc1cccnc1)N1CCC(C=C(c2ccccc2)c2ccccc2)CC1` belongs -8.62% (inactive); to `O=C1OCc2ccccc21`, -0.296% (inactive).
As to `CCCCCCCCCCCCS(=O)(=O)Cl`, the activation is 1.48% [at 19 µM] (inactive).
`C=Cc1ccncc1`: the “activation” value was 10% (inactive).
For the compound `CN[C@H]1CC[C@@H](c2ccc(Cl)c(Cl)c2)c2ccc(S(N)(=O)=O)cc21`, the “activation” value was -9.8% (inactive).
Same read-out and setting: next, `Cc1ccc(S(=O)(=O)C(I)I)cc1`: -7.13% (inactive).
Same read-out and setting: next, `c1ccc2c(c1)-c1ccc3ccc4cccc5cc-2c1c3c45`: 6.49% [at 42.5 µM] (inactive).
As to `CCOC(=O)OC(=O)OCC`, the “activation” value is 0.0443% (inactive).
For the compound `CCc1cccc(C)c1N(C(=O)C(=O)O)C(C)COC` (stereo not given), the “activation” value is 0.032% (inactive).
In the case of `CCOC(=O)C1=NN(c2ccc(Cl)cc2Cl)C(C)(C(=O)OCC)C1` (stereo not given), the “activation” value is -3.24% (inactive).

(Values after PubChem BioAssay (Tox21).)
